# Test results from PubChem BioAssay (EPA / NIEHS).
# Calls of active or inactive are those of the source. The calls were made as follows: active = hit-call score of the fitted dose curve at least 0.9, where 1 is the maximum; inactive = score below 0.9.
# Legend:
# [1] = CEETOX_H295R_CORTISOL: CeeTox H295R High-throughput Steroidogenesis Assay for Cortisol (AID 2283438); settings: actives raise or lower the signal;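 also: cortisol secreted into medium quantified by LC-MS/MS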
# How it was run: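 H295R human adrenal cells were prestimulated 48 h with 10 uM forskolin, then exposed 48 h to test chemical (0.1% DMSO final). Medium cortisol was quantified by HPLC-MS/MS after MTBE extraction; bidirectional fitting relative to DMSO baseline.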
# [2] = CEETOX_H295R_DOC: CeeTox H295R High-throughput Steroidogenesis Assay for DOC (AID 2283439); settings: actives raise or lower the signal
# How it was run: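 H295R adrenal cells prestimulated 48 h with 10 uM forskolin, then exposed 48 h to test chemical (0.1% DMSO final). Medium 11-deoxycorticosterone extracted with MTBE, quantified by HPLC-MS/MS; bidirectional fit versus DMSO baseline; MTT viability in same wells.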
# [3] = CEETOX_H295R_PROG: CeeTox H295R High-throughput Steroidogenesis Assay for Progesterone (PROG) (AID 2283442); settings: actives raise or lower the signal;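 as to AC50: human H295R adrenal cells primed with 10 µM forskolin before dosing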
# How it was run: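 H295R adrenal cells prestimulated 48 h with 10 uM forskolin, then exposed 48 h to test chemical in 0.1% DMSO. Progesterone in medium quantified by HPLC-MS/MS after MTBE extraction; viability checked by MTT in same wells.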
# [4] = read-out: Tumor necrosis factor receptor superfamily member 6 (Homo sapiens) (UniProt P25445); assay: LTEA_HepaRG_FAS: Life Technologies and Expression Analysis (LTEA) Assay for Fas cell surface death receptor (FAS) using HepaRG (AID 2283447); settings: mRNA level, 48 h; actives raise or lower the signal
# How it was run: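 FAS transcript level was measured by TaqMan qRT-PCR against three housekeeping genes after 48 h chemical exposure. Cells were HepaRG, 0.5% DMSO vehicle, with a top concentration of 100 uM and half-log dilutions over eight points, in duplicate.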
# [5] = read-out: Fatty acid synthase (Homo sapiens) (UniProt P49327); assay: LTEA_HepaRG_FASN: Life Technologies and Expression Analysis (LTEA) Assay for Fatty Acid Synthase (FASN) using HepaRG (AID 2283448); settings: mRNA level, 48 h; actives raise or lower the signal
# How it was run: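 Differentiated human HepaRG cells were exposed for 48 h in serum-free induction medium to eight half-log concentrations up to 100 uM in 0.5% DMSO, in duplicate. FASN mRNA was quantified by TaqMan qRT-PCR, normalized to ACTB/GAPDH/POLR2A, and fitted bidirectionally against DMSO.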
# [6] = read-out: Cyclin D2 (CCND2), CCND2 (gene 894); assay: LTEA_HepaRG_CCND2: Life Technologies and Expression Analysis (LTEA) Assay for Cyclin D2 (CCND2) using HepaRG (AID 2283449); settings: mRNA level, 48 h; actives raise or lower the signal
# How it was run: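 Read-out is CCND2 mRNA level measured by qRT-PCR in human HepaRG liver cells and normalised to three housekeeping genes. Chemicals were applied for 48 h at up to 100 uM, with gain or loss fitted relative to 0.5% DMSO.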
# [7] = read-out: Cyclin Dependent Kinase Inhibitor 1A (CDKN1A), CDKN1A (gene 1026); assay: LTEA_HepaRG_CDKN1A: Life Technologies and Expression Analysis (LTEA) Assay for Cyclin Dependent Kinase Inhibitor 1A (CDKN1A) using HepaRG (AID 2283450); settings: mRNA level, 48 h; actives raise or lower the signal
# How it was run: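 Differentiated HepaRG cells in serum-free induction medium, exposed 48 h in duplicate to eight half-log concentrations up to 100 uM in 0.5% DMSO. mRNA measured by TaqMan qRT-PCR, normalized to ACTB, GAPDH, POLR2A; bidirectional fit versus DMSO.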
# [8] = read-out: Cyclin D1 (CCND1), CCND1 (gene 595); assay: LTEA_HepaRG_CCND1: Life Technologies and Expression Analysis (LTEA) Assay for Cyclin D1 (CCND1) using HepaRG (AID 2283451); settings: mRNA level, 48 h; actives raise or lower the signal;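 as to AC50: TaqMan qRT-PCR transcript level normalised to ACTB GAPDH and POLR2A housekeeping genes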
# How it was run: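 Differentiated HepaRG cells exposed 48 h in serum-free induction medium to eight half-log concentrations from 100 uM top, 0.5% DMSO, duplicates. CCND1 mRNA measured by Fluidigm TaqMan qRT-PCR, normalised to ACTB, GAPDH, POLR2A; bidirectional fit.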
# [9] = CEETOX_H295R_ESTRADIOL: CeeTox H295R High-throughput Steroidogenesis Assay for Estradiol (AID 2283440); settings: actives raise or lower the signal;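 also: estradiol secreted into medium quantified by LC-MS/MS after dansyl derivatisation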
# How it was run: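 H295R cells pre-stimulated 48 h with 10 uM forskolin, then exposed 48 h to chemical in 0.1% DMSO. Medium estradiol quantified by MTBE extraction, dansyl derivatisation and HPLC-MS/MS; bidirectional fit versus DMSO; MTT viability required >/=70%.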
# [10] = CEETOX_H295R_ESTRONE: CeeTox H295R High-throughput Steroidogenesis Assay for Estrone (AID 2283441); settings: actives raise or lower the signal;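 also: estrone secreted into medium measured by LC-MS/MS after dansyl derivatization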
# How it was run: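 H295R cells; 48 h forskolin (10 uM) prestimulation; 48 h compound exposure, 0.1% DMSO final. Medium estrone: MTBE extraction, dansyl derivatization, HPLC-MS/MS. Bidirectional fit vs DMSO.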
# Fatty acid synthase (Homo sapiens), sequence (P49327 whole entry, looked up): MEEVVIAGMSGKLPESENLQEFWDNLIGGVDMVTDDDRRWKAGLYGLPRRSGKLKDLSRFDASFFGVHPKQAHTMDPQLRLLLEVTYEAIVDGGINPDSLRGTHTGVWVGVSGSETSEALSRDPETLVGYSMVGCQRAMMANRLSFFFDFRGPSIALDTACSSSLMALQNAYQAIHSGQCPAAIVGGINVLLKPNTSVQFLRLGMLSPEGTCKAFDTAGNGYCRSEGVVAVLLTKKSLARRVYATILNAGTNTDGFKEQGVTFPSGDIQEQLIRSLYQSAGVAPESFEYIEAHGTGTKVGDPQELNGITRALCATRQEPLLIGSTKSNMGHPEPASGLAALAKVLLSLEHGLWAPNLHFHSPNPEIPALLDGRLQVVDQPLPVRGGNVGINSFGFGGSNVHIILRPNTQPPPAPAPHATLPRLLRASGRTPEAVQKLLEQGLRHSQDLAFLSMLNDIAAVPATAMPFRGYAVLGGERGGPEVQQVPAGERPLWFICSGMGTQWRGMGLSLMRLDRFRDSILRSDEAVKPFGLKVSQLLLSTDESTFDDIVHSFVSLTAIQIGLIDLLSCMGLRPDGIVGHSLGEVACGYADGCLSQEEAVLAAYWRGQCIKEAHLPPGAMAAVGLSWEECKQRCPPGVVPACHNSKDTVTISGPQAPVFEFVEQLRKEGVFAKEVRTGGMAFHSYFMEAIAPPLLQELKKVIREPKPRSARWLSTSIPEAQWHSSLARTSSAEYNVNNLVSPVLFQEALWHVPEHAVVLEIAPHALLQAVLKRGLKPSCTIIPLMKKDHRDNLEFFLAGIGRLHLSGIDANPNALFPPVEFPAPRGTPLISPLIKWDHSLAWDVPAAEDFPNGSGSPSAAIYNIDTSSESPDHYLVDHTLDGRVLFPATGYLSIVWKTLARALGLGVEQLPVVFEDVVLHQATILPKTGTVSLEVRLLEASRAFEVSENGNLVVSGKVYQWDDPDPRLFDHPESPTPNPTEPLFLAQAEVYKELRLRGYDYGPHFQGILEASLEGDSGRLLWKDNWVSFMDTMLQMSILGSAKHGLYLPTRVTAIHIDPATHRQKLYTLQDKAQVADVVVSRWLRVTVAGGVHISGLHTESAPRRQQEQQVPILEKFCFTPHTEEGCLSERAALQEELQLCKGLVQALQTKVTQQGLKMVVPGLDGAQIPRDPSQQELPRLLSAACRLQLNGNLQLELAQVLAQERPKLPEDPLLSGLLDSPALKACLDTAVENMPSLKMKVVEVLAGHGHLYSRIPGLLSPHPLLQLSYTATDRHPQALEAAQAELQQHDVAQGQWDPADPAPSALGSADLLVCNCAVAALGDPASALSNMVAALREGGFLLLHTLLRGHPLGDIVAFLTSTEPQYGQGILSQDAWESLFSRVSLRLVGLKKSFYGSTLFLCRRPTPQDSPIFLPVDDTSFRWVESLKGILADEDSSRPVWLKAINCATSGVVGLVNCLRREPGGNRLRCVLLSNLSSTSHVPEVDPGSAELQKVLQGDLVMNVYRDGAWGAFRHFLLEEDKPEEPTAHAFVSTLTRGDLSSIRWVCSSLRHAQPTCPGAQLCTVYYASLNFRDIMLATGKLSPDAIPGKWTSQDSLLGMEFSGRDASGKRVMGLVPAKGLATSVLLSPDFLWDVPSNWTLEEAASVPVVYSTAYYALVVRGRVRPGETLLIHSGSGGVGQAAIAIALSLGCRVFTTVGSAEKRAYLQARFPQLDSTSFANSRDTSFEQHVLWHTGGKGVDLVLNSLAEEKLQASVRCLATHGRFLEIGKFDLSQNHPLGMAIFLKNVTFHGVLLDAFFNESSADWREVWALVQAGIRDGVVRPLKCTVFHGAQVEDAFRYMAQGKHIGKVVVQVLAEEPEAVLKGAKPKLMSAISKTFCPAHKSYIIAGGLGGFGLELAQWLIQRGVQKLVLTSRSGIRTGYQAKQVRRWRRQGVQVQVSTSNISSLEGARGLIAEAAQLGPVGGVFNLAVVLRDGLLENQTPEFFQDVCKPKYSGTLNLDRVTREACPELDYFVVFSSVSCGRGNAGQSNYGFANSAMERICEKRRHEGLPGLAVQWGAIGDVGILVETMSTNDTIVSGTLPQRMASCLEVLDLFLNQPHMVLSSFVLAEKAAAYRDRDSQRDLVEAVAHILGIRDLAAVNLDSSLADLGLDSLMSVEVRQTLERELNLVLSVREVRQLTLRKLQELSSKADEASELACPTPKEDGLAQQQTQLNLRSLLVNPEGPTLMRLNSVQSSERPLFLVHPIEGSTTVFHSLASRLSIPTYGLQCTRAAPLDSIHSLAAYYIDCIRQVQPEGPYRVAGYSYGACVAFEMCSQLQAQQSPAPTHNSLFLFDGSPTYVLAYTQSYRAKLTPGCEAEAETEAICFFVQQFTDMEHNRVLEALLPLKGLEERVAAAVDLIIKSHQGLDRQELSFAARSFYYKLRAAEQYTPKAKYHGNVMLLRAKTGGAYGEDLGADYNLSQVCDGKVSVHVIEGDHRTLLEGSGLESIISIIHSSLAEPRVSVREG
smiles,measurement,setting,value
CCOP(=S)(OCC)O/N=C(\C#N)c1ccccc1,AC50,[1],87.8 µM (active)
same,AC50,[2],40.4 µM (active)
same,AC50,[3],50 µM (active)
O=C(N[C@H]1CN2CCC1CC2)c1ccc2c(c1)OCCO2,outcome,[4],inactive
same,outcome,[5],inactive
same,outcome,[6],inactive
same,outcome,[7],inactive
same,outcome,[8],inactive
C[C@]12CC[C@@H](O)C[C@@H]1CC[C@@H]1[C@@H]2CC[C@]2(C)C(=O)CC[C@@H]12,outcome,[1],inactive
same,AC50,[2],2.64 µM (active)
same,AC50,[3],3.65 µM (active)
CC(C)(COCC1CO1)COCC1CO1 (stereo unspecified),outcome,[1],inactive
same,outcome,[2],inactive
same,outcome,[9],inactive
same,outcome,[10],inactive
same,outcome,[3],inactive
Cc1cc(Cl)ccc1O,outcome,[1],inactive
same,outcome,[2],inactive
same,outcome,[3],inactive
OC(Cc1ccccc1Cl)(Cn1[nH]cnc1=S)C1(Cl)CC1 (stereo unspecified),outcome,[1],inactive
same,outcome,[2],inactive
same,outcome,[3],inactive
N#Cc1cccnc1,outcome,[4],inactive
same,outcome,[5],inactive
same,outcome,[6],inactive
same,outcome,[7],inactive
same,outcome,[8],inactive
Cc1cc(C(C)(C)c2ccc(O)c(C)c2)ccc1O,AC50,[1],5 µM (active)
same,AC50,[2],2.91 µM (active)
same,outcome,[3],inactive
Cc1cc(C)cc(C)c1,outcome,[3],inactive
same,outcome,[5],inactive
same,outcome,[6],inactive
same,outcome,[7],inactive
same,outcome,[8],inactive
CC(C)O.CC(C)O.OCCN(CCO)CCO.OCCN(CCO)CCO.[Ti],outcome,[4],inactive
same,outcome,[5],inactive
same,outcome,[6],inactive
same,outcome,[7],inactive
same,outcome,[8],inactive
CC(C)=CC1C(C(=O)OCc2cccc(Oc3ccccc3)c2)C1(C)C (stereo unspecified),outcome,[1],inactive
same,outcome,[2],inactive
same,outcome,[9],inactive
same,outcome,[10],inactive
same,AC50,[3],25.8 µM (active)
CCCSP(=S)(OCC)Oc1ccc(SC)cc1 (stereo unspecified),outcome,[9],inactive
same,outcome,[10],inactive
same,AC50,[3],6.35 µM (active)
Oc1c(Br)cc(Br)cc1Br,outcome,[9],inactive
same,outcome,[10],inactive
same,AC50,[3],41.3 µM (active)
CCOCn1c(-c2ccc(Cl)cc2)c(C#N)c(Br)c1C(F)(F)F,AC50,[1],7.15 µM (active)
same,outcome,[2],inactive
same,AC50,[9],4.19 µM (active)
same,AC50,[10],5.33 µM (active)
same,AC50,[3],2.1 µM (active)
Oc1c(Cl)cc(Cl)cc1Cl,AC50,[3],50 µM (active)
same,outcome,[4],inactive
same,outcome,[5],inactive
same,outcome,[6],inactive
same,outcome,[7],inactive
same,outcome,[8],inactive
OCCN(CCO)CCO,outcome,[4],inactive
same,outcome,[5],inactive
same,outcome,[6],inactive
same,outcome,[7],inactive
same,outcome,[8],inactive
Oc1cc(Cl)c(Cl)cc1Cl,outcome,[4],inactive
same,outcome,[5],inactive
same,outcome,[6],inactive
same,outcome,[7],inactive
same,outcome,[8],inactive
CCCCCCCCCCCCc1cccc(S(=O)(=O)O)c1,outcome,[4],inactive
same,outcome,[5],inactive
same,outcome,[7],inactive
same,AC50,[8],45 µM (active)
Cc1ccccc1OP(=O)(Oc1ccccc1C)Oc1ccccc1C,outcome,[1],inactive
same,outcome,[2],inactive
same,outcome,[3],inactive
O=[N+]([O-])c1ccc(Nc2ccccc2)cc1,outcome,[1],inactive
same,outcome,[2],inactive
same,outcome,[9],inactive
same,outcome,[10],inactive
same,outcome,[3],inactive
O=S1OC[C@@H]2[C@H](CO1)[C@]1(Cl)C(Cl)=C(Cl)[C@@]2(Cl)C1(Cl)Cl (stereo partly specified),AC50,[1],38.3 µM (active)
same,AC50,[2],16.3 µM (active)
same,AC50,[3],8.22 µM (active)
CCCCCCCCCCCCN(C)C,outcome,[1],inactive
same,outcome,[2],inactive
same,outcome,[9],inactive
same,outcome,[10],inactive
same,outcome,[3],inactive
Clc1cccc(Cl)c1,outcome,[4],inactive
same,outcome,[5],inactive
same,outcome,[6],inactive
same,outcome,[7],inactive
same,outcome,[8],inactive
COc1ccccc1N,outcome,[4],inactive
same,outcome,[5],inactive
same,outcome,[6],inactive
same,outcome,[7],inactive
same,outcome,[8],inactive
COc1ccc(N)cc1,outcome,[1],inactive
same,outcome,[2],inactive
same,AC50,[3],16.4 µM (active)
CCC[CH2][Sn]([Cl])([Cl])[CH2]CCC,outcome,[1],inactive
same,outcome,[2],inactive
same,outcome,[9],inactive
same,outcome,[10],inactive
same,outcome,[3],inactive
OC(Cc1ccccc1Cl)(Cn1cncn1)C1(Cl)CC1 (stereo unspecified),AC50,[1],6.05 µM (active)
same,outcome,[2],inactive
same,AC50,[9],3.86 µM (active)
same,AC50,[10],7.74 µM (active)
same,AC50,[3],6.41 µM (active)
COC(=O)Nc1cccc(OC(=O)Nc2cccc(C)c2)c1,outcome,[1],inactive
same,AC50,[2],19.8 µM (active)
same,outcome,[3],inactive
CC(C)(C)c1cc([N+](=O)[O-])cc(C(C)(C)C)c1O,outcome,[9],inactive
same,outcome,[10],inactive
same,outcome,[3],inactive
O=C(O)C1(c2ccc3c(c2)OC[C@H](Cc2ccc(-c4ccccc4)cc2)[C@H]3O)CCCC1,outcome,[4],inactive
same,AC50,[5],50 µM (active)
same,outcome,[6],inactive
same,AC50,[7],80.2 µM (active)
same,outcome,[8],inactive
Clc1cccc(Cl)c1Cl,outcome,[4],inactive
same,outcome,[5],inactive
same,outcome,[6],inactive
same,outcome,[7],inactive
same,outcome,[8],inactive
Oc1cccc(-c2ccccc2)c1,outcome,[1],inactive
same,outcome,[2],inactive
same,outcome,[9],inactive
same,outcome,[10],inactive
same,AC50,[3],10 µM (active)
CCOP(=O)(OCC)OC(=CCl)c1ccc(Cl)cc1Cl,AC50,[1],5.66 µM (active)
same,AC50,[2],5.48 µM (active)
same,AC50,[3],5.17 µM (active)
CC(C)(C)c1ccccc1O,outcome,[1],inactive
same,outcome,[2],inactive
same,outcome,[3],inactive
same,outcome,[4],inactive
same,outcome,[5],inactive
same,outcome,[6],inactive
same,outcome,[7],inactive
same,outcome,[8],inactive
CN(C)C(=S)S,outcome,[5],inactive
same,outcome,[6],inactive
same,outcome,[7],inactive
same,outcome,[8],inactive
